Test results published in the supplement of paper PMC10127200.
Structures can show the parent of a compound that is named as a salt.

Tests used:
Test in all cases: Euclidean distance of Cell Painting phenotypic profile (signed KS, 77 features) to DMSO centroid (dimensionless distance); higher = stronger phenotypic change vs DMSO (phenoactivity)
Settings in all cases: 48 h; 5 or 10 uM (library dependent)
[1] = test system: 786-O
Summary of the method: (§1)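 At 10 or 5 uM, as set by the library, and 0.1% DMSO final, compounds were applied for 48 h to five cancer lines and one healthy fibroblast line. Stained cells were imaged confocally at 20X in 9 fields per well, and Harmony extracted 77 features scored as signed Kolmogorov-Smirnov statistics against vehicle wells on the same plate. Profiles underwent plate-position correction, correlation weighting and replicate averaging at the top dose. Phenoactivity is the Euclidean distance from each such profile to the median vehicle profile.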

[2] = test system: A549
Summary of the method: as §1

[3] = test system: DU145
Summary of the method: as §1

[4] = test system: FB
Summary of the method: as §1

[5] = test system: HEPG2
Summary of the method: as §1

[6] = test system: OVCAR4
Summary of the method: as §1

Compound	Euclidean distance [1]	Euclidean distance [2]	Euclidean distance [3]	Euclidean distance [4]	Euclidean distance [5]	Euclidean distance [6]
COc1ccc(CN2CCNCC2)c(OC)c1OC [Trimetazidine dihydrochloride]	0.784	0.96	0.805	0.719	0.412	1.08
CN1C(=O)COc2c(C(=O)NC3CN4CCC3CC4)cc(Cl)cc21 (configuration not stated) [Azasetron HCl]	0.735	0.632	0.582	0.666	0.533	0.74
Nc1ccncc1 [4-Aminopyridine]	1.38	0.626	0.961	0.938	0.429	0.946
O=C(C[S+]([O-])C(c1ccccc1)c1ccccc1)NO (configuration not stated) [Adrafinil]	1.35	0.729	0.936	0.942	0.585	1.57
NC(=O)CN1CC(c2ccccc2)CC1=O (configuration not stated) [Phenylpiracetam]	1.05	1.45	0.789	0.956	0.413	1.3
Fc1cc(F)c2c(c1)[C@H]1C=CC[C@H]1C(c1cccnc1)N2 (some centres not stated) [Golgicide A]	0.733	0.432	0.82	1.04	0.802	0.985
Cc1ccccc1-n1c(Cn2ncc3c(N)ncnc32)nc2cccc(C)c2c1=O	0.868	0.946	1.12	0.901	2.23	1.03
CN1c2ccccc2C(NCCCCCCC(=O)O)c2ccc(Cl)cc2S1(=O)=O (configuration not stated) [Tianeptine sodium]	1.2	0.593	0.767	1.05	0.471	1.36
CN1[C@H]2C[C@H](OC(=O)[C@H](CO)c3ccccc3)C[C@@H]1[C@@H](O)C2 [Anisodamine Hydrobromide]	0.645	0.397	2.62	1.12	0.513	0.688
COC(=O)C[C@](O)(CCC(C)(C)O)C(=O)O[C@@H]1C(OC)=C[C@]23CCCN2CCc2cc4c(cc2[C@H]13)OCO4 [Harringtonine]	3.42	3.22	4.37	3.78	3.46	3.73
CCC1(C)CC(=O)NC(=O)C1 [Bemegride]	0.845	0.616	0.948	0.603	0.381	0.793
CNCC(=O)c1ccc(O)c(O)c1 [Adrenalone HCl]	1.06	0.418	1.18	1.16	0.892	0.981
